Structures are written as SMILES. About 83,000 compounds went through this panel and 20% of them were active in at least one assay; those are over-represented in the sample as a whole.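 Testing used 96-well plates and a 48-hour single-concentration exposure. Example: -40 means 40% of the starting cells died.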 Calls of active or inactive are those of the source. Rule for the calls: active = growth percent below 10; inactive = the rest.

The assay deals with CAKI-1 renal. The assay can be described thus: NCI-60 one-dose screen, 48 h (100 = growth as untreated, 0 = no growth, -100 = all killed). The note with it: 10 µM unless noted.
In the case of `O=C(Nc1nc2ccccc2s1)Nc1ccccc1Cl`, the growth was 45.2% (inactive).

As for `Cc1ccc(C(=O)Nc2cc(-n3ccnc3C)cc(C(F)(F)F)c2)cc1C#Cc1cnc2cccnn12`, the growth is -41.4% (active).

With `O=C(c1ccc(O)cc1)C1[C@H](c2ccc(Cl)cc2)[C@@H](c2ccccc2)NC12C(=O)Nc1ccccc12` (stereo partly drawn), the growth is 3.82% (active).

Take `COc1ccc(-c2nc3ccc(-c4nnc(SCC(=O)Nc5ccc(/C(C)=N\O)cc5)o4)cc3[nH]2)cc1`: the growth is 96.1% (inactive).

Consider `C[C@H]1[C@@H](CC(=O)N[C@@H](Cc2coc3ccccc23)B(O)O)O[C@@H]2OC3(C)CC[C@H]4[C@H](C)CC[C@@H]1[C@@]24O3`, for which the growth is 15.5% (inactive).

For the molecule `Cc1cc(C(NC(=O)C2CC3(CC(Nc4cccc5c4C(=O)N(C4CCC(=O)NC4=O)C5=O)C3)C2)c2ccc3c(c2)OC(F)(F)O3)c(O)c2ncccc12` (stereo not drawn), the growth is 10.6% (inactive).

As for `NC(=O)c1ccc(-c2ccc3ncnc(N4CCc5cc(F)c(Cl)cc54)c3c2)cn1`, the growth was 31.1% (inactive).

Regarding `CCN1C(=O)N(CC)C2NNC(Sc3c(C(=O)O)c4ccccc4n(CCC(C)C)c3=O)=NC21` (stereo not drawn), the growth was 38.9% (inactive).

With `COc1ccc2[nH]c(O)c(N=Nc3nc(-c4ccc(Cl)cc4)cs3)c2c1`, the growth was -37.6% (active).

In the case of `CC[C@]12C=CCN3CC[C@@]4(c5ccc(OC)cc5N(C)[C@H]4[C@@](O)(C(=O)OC)[C@@H]1OC(=O)CCCC[P+](c1ccc(F)cc1)(c1ccc(F)cc1)c1ccc(F)cc1)[C@@H]32`, the growth is 73.2% (inactive).

As for `COc1cccc(/C=C/c2nc3ccccc3c(=O)n2CC(=O)Nc2ccccc2)c1`, the growth is 72.3% (inactive).

Take `O=C(c1ccc(Cl)cc1)C1[C@H](c2ccccc2Cl)[C@@H](c2ccccc2)NC12C(=O)Nc1ccc(Br)cc12` (stereo partly drawn): the growth was -47.6% (active).

Take `O=C(CSc1nnc(-c2ccc(-c3nc4ccc(Cl)cc4[nH]3)cc2)o1)Nc1ccc(Cl)cc1`: the growth is -40.3% (active).

As to `N#Cc1c(NC(=O)N2CCOCC2)n(-c2ccc(OC(F)(F)F)cc2)c2cc(F)ccc12`, the growth is 88.9% (inactive).

Take `O=C(N/N=C/c1ccc(Cl)o1)c1[nH]c2ccc(Br)cc2c1-c1ccccc1`: the growth was -0.252% (active).

Turning to `CC1=C(C(=O)OCc2ccccc2)C(c2cccc3ccccc23)n2c(nc3ccccc32)N1` (stereo not drawn), the growth was 30.5% (inactive).

Take `CC1=NN(C2=NC(=O)C(CC(=O)Nc3ccccc3C(F)(F)F)S2)C(c2ccc(N(C)C)cc2)C1` (stereo not drawn): the growth was 71% (inactive).

For `CN1C(=O)C2(C(C#N)=C(c3ccc(Cl)cc3)Nc3c2c(-c2ccccc2)nn3-c2ccccc2)c2ccccc21` (stereo not drawn), the growth was 71% (inactive).

Regarding `O=[N+]([O-])c1cccc(-c2nnc3c(/C=C/c4ccc(F)cc4)nc4ccccc4n23)c1`, the growth was 88.8% (inactive).

With `COC(=O)c1cc(C(C)=O)n2c3ccccc3c3ccccc3c12`, the growth is 44.5% (inactive).

Regarding `CCCCCCCOc1ccc(S(=O)(=O)Nc2ccc(C)c(F)c2C(=O)O)cc1`, the growth was 93% (inactive).

With `COc1ccc2[nH]cc(-c3cc4nc(-c5cn(C)c6ncc(Br)cc56)cc(N)n4n3)c2c1`, the growth was -86.1% (active).

Consider `COc1ccc2c(c1)N=c1c-2cc2c(O)[nH]c(=S)n2c1=O`, for which the growth was 29.7% (inactive).

For `CC(C)C[C@H](NC(=O)[C@@H]1CCCCCCCCCCC(=O)N[C@@H](CC(=O)N2CCC[C@@H]2C2CCCC2)C(=O)N1)B(O)O`, the growth is 7.24% (active).

Consider `O=C1NC(=S)/C(=C/c2cn(-c3ccccc3)nc2-c2ccccc2)S1`, for which the growth is 28.3% (inactive).

As for `CN(C)C(=O)c1cc(-c2ccc3ncnc(N4CCc5cc(F)c(Cl)cc54)c3c2)cnc1N`, the growth is -76.5% (active).

As for `N#C/C(=C/c1ccc(Cl)cc1)c1nnc(NC(=O)c2ccc(-n3c(=O)[nH]c4ccccc4c3=O)cc2)s1`, the growth was 95.5% (inactive).

Regarding `COc1c(B(O)O)cc(F)cc1-c1nc2c(F)cc3[nH]ncc3c2c2c1CCCC2`, the growth is 0.122% (active).

As for `O=C(CSc1nc2sc3c(c2c(=O)n1-c1ccc(Cl)cc1)CCCC3)NNC(=O)c1ccc(Br)cc1`, the growth was 71.4% (inactive).

`CN(C)c1ccc(/C=C/c2n(Cc3ccc4ccccc4c3)c3ccccc3[n+]2Cc2ccc3ccccc3c2)cc1`: the growth is -95.9% (active).

`COc1ccc2[nH]c(=O)cc(-n3ncc(C(=O)/C=C/c4cc(OC)c(OC)c(OC)c4)c3C)c2c1`: the growth is 14.6% (inactive).

Turning to `COc1ccc(C(=O)C[n+]2cccc3c4ccccc4ccc32)cc1`, the growth was 79% (inactive).

For `CN1CCc2c(sc3ncnc(N/N=C/c4cccc(Cl)c4Cl)c23)C1`, the growth was 79.4% (inactive).

For `COc1ccc2[nH]c(O)c(N=Nc3nc(-c4ccccc4)cs3)c2c1`, the growth was 14% (inactive).

As for `COc1ccc(N=Nc2c(N)nn3c(N)c(C#N)c(-c4ccc(F)cc4)nc23)cc1`, the growth was 58.6% (inactive).

For `C=CCSc1nnc(-c2ccc(-c3nc4ccccc4[nH]3)cc2)o1`, the growth was 63.9% (inactive).

Take `Cc1oc(-c2ccccc2)nc1CN[C@@H]1C[C@@H]2C[C@H]([C@H]1C)C2(C)C`: the growth was 44.5% (inactive).

As to `COc1ccc(NC2=C(I)C(=O)C(C)=C(C)C2=O)cc1`, the growth is 29.1% (inactive).

The record behind these values is PubChem BioAssay (NCI).
